Source: PubChem BioAssay AID1159580 (chemical genetic matrix, 2015)
Where “and” joins values, the source holds several entries; their conditions need not be identical. Equal entries are not always repeated. In all, about 5,500 compounds went through this assay and about 2,000 (36%) were called active. Roughly 18% stayed inconclusive and do not appear here. No stated cut-off is given here; in the data, active means normalized growth mostly below about 0.91 (no sharp cut-off); inconclusive means no clear call, values can overlap the other calls; inactive means mostly above about 0.92. This is one part of the list.

Assay: chemical genetic growth profiling, strain panel (AID 1159580);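 further: tested at 20 µM; growth read once vehicle control cultures reached saturation at 30 °C; 1 = growth at the plate median or of vehicle wells; lower values mean less growth of the strain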
Details: S. cerevisiae deletion strains, growth OD

Measured: normalized growth

CCOC([O-])=Nc1c[n+](N2CCOCC2)no1
inactive: locus YAL013W, strain DEP1, active compounds read low 1.01 | locus YAL021C, strain ccr4, active compounds read low 0.994 | locus YAL026C, strain drs2, active compounds read low 0.999 | locus YAL030W, strain snc1, active compounds read low 0.991 | locus YBL061C, strain skt5, active compounds read low 0.997 | locus YBR009C, strain hhf1, active compounds read low 0.997 | locus YBR021W, strain FUR4, active compounds read low 1.03 | locus YBR023C, strain chs3, active compounds read low 0.986 | locus YBR171W, strain sec66, active compounds read low 1 | locus YBR229C, strain ROT2, active compounds read low 1.01 | locus YBR231C, strain swc5, active compounds read low 0.997 | locus YBR279W, strain paf1, active compounds read low 1.01 | locus YCL011C, strain gbp2, active compounds read low 0.996 | locus YCL016C, strain dcc1, active compounds read low 0.978 | locus YCL029C, strain bik1, active compounds read low 0.991 | locus YCL061C, strain MRC1, active compounds read low 0.998 | locus YCL069W, strain vba3, active compounds read low 0.996 | locus YCR088W, strain abp1, active compounds read low 0.999 | locus YDL005C, strain med2, active compounds read low 0.993 | locus YDL035C, strain GPR1, active compounds read low 1.03 | locus YDL040C, strain nat1, active compounds read low 1 | locus YDL074C, strain BRE1, active compounds read low 1.04 | locus YDL101C, strain DUN1, active compounds read low 1.02 | locus YDL134C, strain PPH21, active compounds read low 1.01 | locus YDL185W, strain tfp1, active compounds read low 0.984 | locus YDL192W, strain arf1, active compounds read low 0.998 | locus YDR001C, strain nth1, active compounds read low 0.993 | locus YDR069C, strain doa4, active compounds read low 1 | locus YDR101C, strain arx1, active compounds read low 0.972 | locus YDR137W, strain rgp1, active compounds read low 1.01 | locus YDR150W, strain NUM1, active compounds read low 1.02 | locus YDR159W, strain sac3, active compounds read low 0.993 | locus YDR162C, strain NBP2, active compounds read low 1.01 | locus YDR195W, strain ref2 1 | locus YDR297W, strain sur2, active compounds read low 1 | locus YDR318W, strain mcm21, active compounds read low 0.99 | locus YDR334W, strain swr1, active compounds read low 0.984 | locus YDR335W, strain msn5, active compounds read low 0.991 | locus YDR388W, active compounds read low 0.997 | locus YDR392W, strain spt3, active compounds read low 0.927 | locus YDR502C, strain sam2, active compounds read low 0.988 | locus YEL003W, strain gim4, active compounds read low 1 | locus YEL037C, strain rad23, active compounds read low 0.993 | locus YEL061C, strain CIN8 (second series), active compounds read low 1 | locus YEL061C, strain CIN8, active compounds read low 1.01 | locus YER015W, strain faa2, active compounds read low 0.979 | locus YER016W, strain bim1, active compounds read low 1.01 | locus YER110C, active compounds read low 0.984 | locus YER111C, strain swi4, active compounds read low 0.979 | locus YER155C, strain BEM2 (second series), active compounds read low 0.984 | locus YER155C, strain BEM2, active compounds read low 1 | locus YER167W, strain BCK2, active compounds read low 1.01 | locus YFR010W, strain ubp6, active compounds read low 0.986 | locus YGL078C, strain dbp3, active compounds read low 0.987 | locus YGL086W, strain mad1, active compounds read low 1 | locus YGL167C, strain pmr1, active compounds read low 1 | locus YGL173C, strain kem1, active compounds read low 0.994 | locus YGL227W, strain vid30, active compounds read low 0.993 | locus YGL240W, strain doc1, active compounds read low 1.01 | locus YGL248W, strain PDE1, active compounds read low 1.01 | locus YGL253W, strain hxk2, active compounds read low 0.993 | locus YGR078C, strain PAC10, active compounds read low 1 | locus YGR135W, strain pre9, active compounds read low 0.986 | locus YGR229C, strain SMI1, active compounds read low 1.02 | locus YGR252W, strain gcn5, active compounds read low 1.01 | locus YHR013C, strain ard1, active compounds read low 0.985 | locus YHR027C, strain rpn1, active compounds read low 0.987 | locus YHR030C, strain SLT2, active compounds read low 1.01 and 1.02 | locus YHR079C, strain IRE1 (second series), active compounds read low 1 | locus YHR079C, strain IRE1, active compounds read low 1.03 | locus YHR094C, strain hxt1, active compounds read low 0.998 | locus YHR129C, strain ARP1, active compounds read low 1.01 | locus YHR142W, strain chs7, active compounds read low 0.992 | locus YHR200W, strain rpn10, active compounds read low 0.995 | locus YIL066C, strain RNR3, active compounds read low 1.01 | locus YIL073C, strain SPO22, active compounds read low 0.973 | locus YIL125W, strain kgd1, active compounds read low 1 | locus YIR030C, strain dcg1, active compounds read low 0.992 | locus YJL092W, strain hpr5, active compounds read low 0.992 | locus YJL095W, strain BCK1 (second series), active compounds read low 0.994 | locus YJL095W, strain BCK1, active compounds read low 1 and 1.03 | locus YJL115W, strain asf1, active compounds read low 0.982 | locus YJL129C, strain trk1, active compounds read low 0.997 | locus YJL134W, strain LCB3, active compounds read low 1.01 | locus YJL154C, strain vps35, active compounds read low 0.99 | locus YJL164C, strain tpk1, active compounds read low 0.989 | locus YJL166W, strain qcr8, active compounds read low 0.991 | locus YJL168C, strain set2, active compounds read low 1 | locus YJL187C, strain SWE1 (second series), active compounds read low 1.01 | locus YJL187C, strain SWE1, active compounds read low 1.01 | locus YJR043C, strain POL32, active compounds read low 0.989 | locus YJR066W, strain TOR1, active compounds read low 0.997
